Test results published in PubChem BioAssay AID1259376 (The Scripps Research Institute Molecular Screening Center, 2018).
Screen size: about 4,700 compounds; about 360 (7.7%) were called active.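 Rule for the calls: active = inhibition above a cutoff derived from the DMSO control wells (cut at about 30% in these data); inactive = the rest.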 These entries were drawn from the full list.

Experiment: bead signal artefacts at single dose – biochemical, AlphaScreen, triplicate, counter-screen for MITF inhibitor project (AID 1259376)
Conditions: LysRS AlphaScreen counterscreen, signal interference, at 2.6 µM, stronger effect = higher value

| SMILES | inhibition |
| --- | --- |
| COc1ccc(OCCCC(=O)Oc2ccc(OC)cc2)cc1 | 3.96% (inactive) |
| Clc1cccc(CN2CCN(C3CCCC3)CC2)c1 | 9.81% (inactive) |
| CCOc1cccc(C2C(C(=O)OCCOc3ccccc3)=C(C)NC3=C2C(=O)CCC3)c1 (stereo not drawn) | 14.4% (inactive) |
| CCN1CCN(CCCOc2ccc(C(C)=O)cc2OC)CC1 | 19.6% (inactive) |
| COC(=O)c1cccc(NS(=O)(=O)c2ccc3ccccc3c2)c1C | 21.9% (inactive) |
| CCN1CCN(CCOc2ccc(-c3ccccc3)cc2)CC1 | 9.15% (inactive) |
| Cn1c(=O)oc2cc(S(=O)(=O)N3CCC(C(=O)NC(C)(C)C)CC3)ccc21 | 0.26% (inactive) |
| O=C(NN1C(=O)c2ccccc2C1=O)c1cccc(F)c1 | -4.68% (inactive) |
| CCN(CCN(C)C)Cc1c(Cl)cccc1Cl | -9.64% (inactive) |
| CC(C)CO/N=C1\C[C@@H](O)[C@@H](O)[C@@H]2[C@@H]3C(=O)N([C@@H](C)c4ccccc4)C(=O)[C@@H]3CC[C@@H]12 | -1.34% (inactive) |
| Fc1cccc(Cl)c1Cn1nnc(-c2ccncc2)n1 | 12.8% (inactive) |
| CC(=O)NS(=O)(=O)c1ccc(-c2ccc(C=C(C#N)C#N)o2)cc1 | 3.05% (inactive) |
| O=[N+]([O-])c1ccc(OCc2nnc(SCCN3CCOCC3)n2-c2ccccc2)cc1 | -4.47% (inactive) |
| Cc1nc(NC2CC2)cc(-c2ccc(F)cc2)n1 | 14.2% (inactive) |
| COc1ccc(C(CNCc2cc(=O)oc3cc4c(cc23)CCC4)N2CCOCC2)cc1 (stereo not drawn) | 13% (inactive) |
| CC1CCCC(N2CCN(Cc3ccccc3Cl)CC2)C1 (stereo not drawn) | -7.94% (inactive) |
| CN(CCc1ccccn1)CC(=O)N1CCc2ccccc21 | -7.9% (inactive) |
| COc1ccc(CN2CCN(Cc3cc(OC)ccc3OC)CC2)cc1 | -1.01% (inactive) |
| CCNc1nc(NCC)nc(C(=O)O)n1 | 77% (active) |
| Cc1cc(C(C)(C)C)ccc1OCCN1CCNCC1 | -9.28% (inactive) |
| COc1cc(CN2CCN(Cc3ccc(Cl)cc3)CC2)c([N+](=O)[O-])cc1OC | 4.12% (inactive) |
| COc1ccc2c(c1)CC(C(=O)Nc1ccc(-c3cn[nH]c3)cc1OCc1ccccc1)CO2 (stereo not drawn) | 22.5% (inactive) |
| CCSc1ccccc1C(=O)N1CCN(c2ccc(-c3ccccn3)nn2)CC1 | 101% (active) |
| O=C1c2ccccc2C(O)N1Cc1ccccc1Cl (stereo not drawn) | 0.5% (inactive) |
| Nc1ccc(S(=O)(=O)O)c2cc(S(=O)(=O)O)cc(O)c12 | 38.9% (active) |
| CCCS(=O)(=O)N1CCN(Cc2cccc(Cl)c2)CC1 | 13.1% (inactive) |
| CCN(CC)C(=O)C1CCCN(Cc2cccc(Cl)c2)C1 (stereo not drawn) | 14.2% (inactive) |
| Cc1cnc(NCc2ccc3c(c2)OCO3)nc1Nc1ccccc1 | 7.89% (inactive) |
